Source: PubChem BioAssay AID1471 (National Center for Advancing Translational Sciences (NCATS), 2008)
In all, about 230,000 compounds went through this assay and about 310 (0.13%) were called active. Inconclusive results (about 2%) are left out. This is one part of a sample in which actives are shown more often than they occur. Calls follow the shape of the dose curve; as a rule, active = well fitted activation curve with a large enough effect; inconclusive = small, poorly fitted or top-dose-only effect; inactive = no such curve, though single readings can be large or run the other way.

assay: qHTS Multiplex Assay to Identify Dual Action Probes in a Cell Model of Huntington: Cytoprotection (ATP); settings: PC12 HTT-Q103 induced, ATP luminescence, 40 h; series mostly up to 56.4 µM; cytoprotection (ATP increase): at the top concentration; also: nearly all actives have a fitted effect of over 45% in size;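 as to cytoprotection (ATP increase): toxic huntingtin expression switched on by the ecdysone agonist tebufenozide; % of control where 0% means no effect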
Procedure, shortened: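 Compounds were screened for protection of PC12 cells against cell death after tebufenozide induction (100 nM final) of mutant Huntingtin exon 1 (Q103) fused to GFP.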
Potency is read from the fitted curve at half-maximal effect.

| Structure (SMILES) | cytoprotection (ATP increase) | Potency |
| --- | --- | --- |
| CC1(OC(=O)c2ccc(Cl)nc2)C(=O)Cc2cc(-c3ccsc3)ncc2C1=O (centres undefined) | -9.48% [at 10 µM] (inactive) |  |
| O=C1CCC[C@@H]2CC(N3CCCCC3)C[C@@H]3CCN1[C@H]23 (some centres undefined) | -15.5% [at 96.6 µM] (inactive) |  |
| Cc1csc(-c2coc3cc(O[C@@H]4O[C@H](CO)[C@@H](O)[C@@H](O)[C@H]4O)ccc3c2=O)n1 | -383% (inactive) |  |
| C/C(CC(=O)NC(C)c1ccccc1)=N\NC(N)=S (centres undefined) | 8.79% [at 10 µM] (inactive) |  |
| N#Cc1ccc(-c2ccc(F)cc2)nc1Sc1ccccc1 | -6.63% (inactive) |  |
| N#Cc1ccc(-c2nc3cc(C#N)c(C#N)cc3nc2-c2ccccc2)cc1C#N |  | 2.82 µM (active) |
| CCn1c(C(C)C)n[nH]c1=S | -26.1% (inactive) |  |
| COc1ccc(C2(C#N)CCC(C(=O)O)CC2)cc1OC1CCCC1 (centres undefined) | -6.84% (inactive) |  |
| COCCCNC(=O)C1CC(=O)N(CCc2ccccc2)C1 (centres undefined) | -12% (inactive) |  |
| COC(=O)CSc1ccc2nnc(CCNS(=O)(=O)c3ccc(C)cc3)n2n1 | inactive |  |
| CCOC(=O)C1CCCN(C(=O)c2cccc(S(=O)(=O)N3CCOCC3)c2)C1 (centres undefined) | 21.6% [at 10 µM] (inactive) |  |
| CN(C)c1nc(N)nc(Cn2nnc(-c3ccc(C(F)(F)F)cc3)n2)n1 | -14.2% (inactive) |  |
| Cc1ccc(NC(=O)O[C@@H]2C(=O)c3cc(Br)ccc3O[C@H]2c2ccc3c(c2)OCO3)cc1Br | 18.1% (inactive) |  |
| C[C@H]1Cc2c(COc3ccccc3)nc3c(c2CO1)CN(C(=O)Nc1cccc(C#N)c1)CC3 | -20.7% [at 10 µM] (inactive) |  |
| CC(C)(C)NCC(O)COc1cccc2[nH]c(=O)[nH]c12 (centres undefined) | 14.7% (inactive) |  |
| N#Cc1c(-c2ccc(F)cc2)nc(-c2ccccc2)[nH]c1=O | -15.7% (inactive) |  |
| CC/C=C\C/C=C\C/C=C\C/C=C\C/C=C\C/C=C\CCC(=O)NCCc1ccc(O)c(O)c1 | -58.8% (inactive) |  |
| CCCCC/C=C\C/C=C\CCCCCCCCCC(N)=O | -31.3% (inactive) |  |
| COc1ccc(-c2noc(-c3ccc(C)cc3)n2)cc1 | -47.5% (inactive) |  |
| CCCCc1nnc(NC(=O)CSc2nc(N)cc(=O)[nH]2)s1 |  | 3.16 µM (active) |

| Structure (SMILES) | cytoprotection (ATP increase) | Potency |
| --- | --- | --- |
| COC(C)C(C(=O)OCC1=CCN2CC[C@H](O)[C@@H]12)C(C)C (some centres undefined) | -53.3% (inactive) |  |
| CC[C@@]12C=C(/C=C/c3ccccc3)[C@](CC)(C1)[C@H](c1ccccc1)CC2=O | inactive |  |
| O=C(O)C1CCCN(CCC=C(c2ccccc2)c2ccccc2)C1 (centres undefined) | -9.11% (inactive) |  |
| CC(C)c1cnc(NC(=O)Cc2ccccc2)s1 | -2.22% (inactive) |  |
| C[C@H]1Cc2c(COc3ccccc3)nc3c(c2CO1)CN(C(=O)NCc1ccco1)CC3 | 9.12% [at 10 µM] (inactive) |  |
| O=C(Cn1cnc2c(nnn2Cc2ccc(F)cc2)c1=O)NCc1ccc2c(c1)OCO2 | 7.52% [at 10 µM] (inactive) |  |
| O=C(Cc1ccc(F)cc1)NC1CCCC1 | 14.1% (inactive) |  |
| OCC(CO)NC1C[C@](O)(CO)[C@@H](O)[C@H](O)[C@H]1O (some centres undefined) | 43.4% (inactive) |  |
| CSCCC(=O)N1CCCC(CNC(=O)c2ccccc2Cl)C1 (centres undefined) |  | 2.82 µM (active) |
| Nc1nc2c(ncn2[C@@H]2O[C@H](COP(=O)(O)OP(=O)(O)OP(=O)(O)O)[C@@H](O)C2O)c(=O)[nH]1 (some centres undefined) | -90.9% (inactive) |  |
| C=C(C(C)=O)C(O)c1cccs1 (centres undefined) | -12.9% (inactive) |  |
| COC(=O)N1C(/C=C/C=C/c2ccc(OC)cc2)=Cc2ccccc2C1CC(C)=O (centres undefined) | -21.1% [at 10 µM] (inactive) |  |
| O=P(O)(O)C(O)c1ccc2ccccc2c1 (centres undefined) | -34.5% (inactive) |  |
| CC(OC(=O)CNS(=O)(=O)/C=C/c1ccccc1)C(=O)Nc1ccc(S(=O)(=O)N2CCCC2)cc1 (centres undefined) | 15.7% [at 10 µM] (inactive) |  |
| COC(=O)C(C(=O)OC)[C@@H](NC=O)c1ccccc1 | -30.4% (inactive) |  |
| CC1(C)O[C@@H]2C[C@@H]3[C@H]4C[C@@H](F)C5=CC(=O)C=C[C@]5(C)[C@@]4(F)[C@@H](O)C[C@]3(C)[C@]2(C(=O)CO)O1 | 23.8% (inactive) |  |
| COC(=O)C1=C(C(=O)OC)[C@@H]2N(C)c3ccccc3[C@@]23C[C@@H](C(=O)OC)N(C(=O)c2ccco2)C3=N1 | -6.19% [at 10 µM] (inactive) |  |
| C/C=C/C=N/NC(=O)c1ccncc1 | -10.9% (inactive) |  |
| COc1cc2c(cc1OC)[C@@H](Cc1cc(OC)c(OC)c(OC)c1)[N+](C)(CCCOC(=O)CC/C=C/CCC(=O)OCCC[N+]1(C)CCc3cc(OC)c(OC)cc3[C@H]1Cc1cc(OC)c(OC)c(OC)c1)CC2 (some centres undefined) | 6.54% (inactive) |  |
